Source: PubChem BioAssay (National Center for Advancing Translational Sciences (NCATS))
MCF10A rerep: DNA re-replication induction in MCF 10a cells; 2.9% of 350,000 active; Potency, µM (titrated, usually from 46.1 µM), for the others: top-dose activity, positive = re-replication, usual class: activators; AID 624296; MCF 10A DNA re-replication, Hoechst nuclear intensity, 48 h; also: % of control where 0% means no effect; nearly all actives have a fitted effect of over 50% in size
SW480 rerep: induces DNA re-replication in SW480 colon adenocarcinoma cells | SW480 DNA re-replication, Hoechst DNA content imaging, 48 h | Potency, µM (highest dose often 46.1 µM), without a hit: top-dose re-replication activation, usual class: activators | 1.8% of 340,000 active; also: % of control where 0% means no effect; nearly all actives have a fitted effect of over 55% in size
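Per well, 250 cells were exposed to pinned compound for 48 hr. Nuclear DNA was visualised with Hoechst (40 min, 37 C) and total object intensity recorded by fluorescence scanning.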
KB-3-1 tox: KB-3-1 parental cell cytotoxicity; KB-3-1 viability, CellTiter-Glo ATP luminescence, 72 h; Potency, µM (highest dose often 46.1 µM), hits mostly cytotoxic; 1.4% of 400,000 active; AID 1347075; also: % is scaled to controls: 0 for no effect and ±100 for the full control effect; nearly all actives have a fitted effect of over 60% in size
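Parental KB-3-1 adenocarcinoma cells in phenol-red-free DMEM with 10% FBS were pin-treated with compounds at several concentrations, incubated 72 h at 37 °C, and viability read by CellTiter-Glo luminescence; concentration-effect curves were fitted after normalization.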
Gal4-VP16 FLuc: counter-screen for ROR gamma inhibitors: Gal4-VP16 reporter | Potency, µM (series often up to 53.6 µM), without a hit: at the highest dose activity, negative = inhibition, usual class: inhibitors | 3.5% of 310,000 active | AID 2546 | Drosophila S2 Gal4-VP16 UAS-luciferase, luminescence, 20 h;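 also: Gal4-VP16 expression switched on by copper sulfate through the metallothionein promoter; % is scaled to controls: 0 for no effect and ±100 for the full control effect; nearly all actives have a fitted effect of over 50% in size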
KB-V1 cytotox: KB-V1 MDR subline cytotoxicity; KB-V1 MDR cells viability, CellTiter-Glo, 72 h; Potency, µM (highest dose often 46.1 µM), usual class: cytotoxic; 3.4% of 400,000 active; also: % is scaled to controls: 0 for no effect and ±100 for the full control effect; nearly all actives have a fitted effect of over 60% in size
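Drug-selected KB-V1 cells, grown in DMEM lacking phenol red with 10% FBS, receive compound titrations; after three days at 37 degrees C, surviving cell ATP is quantified by CellTiter-Glo luminescence and responses normalized and curve-fitted.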
RORg inh: inhibitors of mouse ROR gamma transcriptional activity; P51450; Drosophila S2 Gal4-RORgamma UAS-luciferase reporter, 20 h; Potency, µM (top dose mostly 53.6 µM), without a hit: top-dose activity change, negative = inhibition, actives largely listed as inhibitors; 5.4% of 310,000 active; AID 2551; also: % is scaled to controls: 0 for no effect and ±100 for the full control effect; nearly all actives have a fitted effect of over 60% in size
Target sequence (P51450 whole entry, looked up, the tested form may be a part): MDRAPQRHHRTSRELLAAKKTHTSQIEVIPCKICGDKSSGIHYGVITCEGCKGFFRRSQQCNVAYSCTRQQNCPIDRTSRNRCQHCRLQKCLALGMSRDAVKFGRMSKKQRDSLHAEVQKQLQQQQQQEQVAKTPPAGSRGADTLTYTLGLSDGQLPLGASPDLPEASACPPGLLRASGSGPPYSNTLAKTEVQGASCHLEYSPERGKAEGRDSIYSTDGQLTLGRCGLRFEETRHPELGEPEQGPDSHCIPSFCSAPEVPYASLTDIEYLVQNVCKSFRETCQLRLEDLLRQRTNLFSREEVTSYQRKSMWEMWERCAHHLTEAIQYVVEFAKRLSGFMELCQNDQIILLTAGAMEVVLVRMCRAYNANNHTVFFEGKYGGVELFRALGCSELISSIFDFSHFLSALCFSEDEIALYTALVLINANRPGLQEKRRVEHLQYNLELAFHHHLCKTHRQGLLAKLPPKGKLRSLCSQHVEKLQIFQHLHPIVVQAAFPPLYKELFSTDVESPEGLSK
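Schneider cells (Drosophila), stable Gal4 DBD–ROR gamma + UAS-luc; 1 hr cmpd preincubation; Cu2+ induction 700 uM final; 20 hr ambient; luminescence.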
Starred values were filed as active, the others as inactive; i = inactive; ? = inconclusive; nt = no result given; [ ] = another dose, or the depositor's remark. Sampled rows, rich in hits. Any-hit rate of the full collection: about 10%. Calls follow the shape of the dose curve; as a rule, active = well fitted curve in the direction sought with a large enough effect; inconclusive = small, poorly fitted or top-dose-only effect, or another doubt; inactive = no such curve, though single readings can be large; an effect the other way counts as inactive or inconclusive. Potency is read from the fitted curve at half-maximal effect.

SMILES	MCF10A rerep	SW480 rerep	KB-3-1 tox	Gal4-VP16 FLuc	KB-V1 cytotox	RORg inh
COc1ncc2nc(CCc3ccccc3)c(=O)n(CCC#N)c2n1	nt	nt	nt	12%	nt	-7%
COc1ccc(C2=C(C=C(C#N)C#N)C(c3ccccc3C)c3ccccc3O2)cc1OC (configuration not stated)	-53%	?	i	-14%	15µM*	?
COc1cc2c(cc1NC(=O)c1cccc(F)c1)CCCC2	21%	7%	i	2%	23µM*	37%
Cc1cc2nc(-c3cc(NC(=O)c4cc5ccccc5o4)ccc3Cl)oc2cc1C	nt	nt	i	nt	i	nt
OCCOc1cccc(CN2CCC(CO)(CCOc3ccccc3)CC2)c1	3%	18µM*	i	2%	i	-14%
COc1nc(NCc2ccco2)nc(NC2CCCCC2)n1	1%	4%	i	?	i	?
COc1cc2cc(-c3ccc(O)cc3O)nc(C)c2cc1OC	?	12%	?	3%	6.5µM*	-34%
Cc1ccc(CNC(=O)CCCN2C(=S)NC(C)(C)CC2C)cc1 (configuration not stated)	-3%	-3%	i	5%	i	?
Cc1ccc(S(=O)(=O)Cc2ccc(C(=O)N3CCN(c4cccc(Cl)c4)CC3)o2)cc1	nt	nt	?	nt	5.8µM*	nt
CC(=O)Nc1sc(NC(=O)c2ccco2)nc1-c1cccs1	?	-17%	i	22%	i	11%
CCOC(=O)c1c(C)oc2nc(C)nc(N3CCN(c4cccc(C(F)(F)F)c4)CC3)c12	nt	nt	?	nt	16µM*	nt
COc1cccc(/C=N/NC(=S)NCCc2ccccc2)c1	?	15%	i	?	i	16µM*
CCc1cc(SC#N)cc(C)c1N	?	-1%	i	-13%	i	-10%
COc1ccc(Oc2ccc3c(C(F)(F)F)cc(C(F)(F)F)nc3n2)cc1	6%	1%	i	-4%	16µM*	34%
COC(=O)N(C)C[C@H]1OCc2cn(nn2)CCCC(=O)N([C@@H](C)CO)C[C@@H]1C	nt	nt	i	nt	i	nt
CN(C)c1ccc2nc3ccc(=O)cc-3sc2c1	nt	nt	?	nt	16µM*	nt
CCc1cccc(C)c1NC(=O)CN1C(=O)c2c(c3ccccc3n2C)C1c1ccc(OC)cc1 (configuration not stated)	nt	nt	i	nt	i	nt
Cc1ccc(NC(=O)C(C)N2CCCC2)cc1Cl (configuration not stated)	6%	-4%	i	-5%	?	-3%
Cc1cccc(-c2nc(CN3CCCC(C(=O)NCc4ccc(Cl)cc4)C3)c(C)o2)c1 (configuration not stated)	nt	nt	i	nt	i	nt
CCOC(=O)[C@]12CCC=C1N(CCC1=CCCCC1)C(=O)[C@H](CC(=O)NCc1cccs1)C2	nt	nt	i	nt	i	nt
O=[N+]([O-])c1ccc(C=Nc2ccccc2)cc1	nt	nt	i	nt	i	nt
COc1ccc(-c2nc3cnc(N4CCN(C)CC4)nc3n(-c3ccc(OC)cc3)c2=O)cc1	nt	nt	nt	-5%	nt	-38%
C/C(=N\NC(=S)Nc1cccc(C)c1)c1ccco1	0%	-7%	i	-27%	i	?
N=c1c(C(=O)NCc2ccc3c(c2)OCO3)cc2c(=O)n3ccccc3nc2n1CC1CCCO1 (configuration not stated)	?	23µM*	?	-6%	i	2%
COc1ccc(C(C)NCCC(c2ccc(OC(C)C)cc2)c2ccccc2OC)cc1 (configuration not stated)	23µM*	?	21µM*	?	16µM*	?
CC(C)NC(=O)c1sc2nc(-c3cccs3)cc(-c3cccs3)c2c1N	3.7µM*	?	i	5%	i	-8%
COc1ccccc1-n1ccnc(SCC(=O)NCc2ccccc2)c1=O	-3%	-8%	i	nt	i	nt
